The test system of test [1] is TRPC4 beta (transient receptor potential cation channel C4), mouse. Description: TRPC4 cation channel opening, retest – cell-based, Fluo4 calcium, HEK293 TRPC4beta/mu-opioid, duplicates, 10 µM, confirmation (AID 2426;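 active = fluorescence ratio normalized to control raised more than 50% in primary screen plus both repeat runs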;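 for activation: percent rise of integrated ratio over buffer wells lacking compound which define 0%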). The settings on record: Fluo4 calcium fluorescence, at 10 µM; active compounds read high.
In test [2] the test system is transient receptor potential cation channel C4 beta (TRPC4), mouse. Description: TRPC4 cation channel opening, second retest – cell-based, second round, Fluo4, HEK293 TRPC4beta/mu-opioid, 1 µM, confirmation (AID 2461;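 active = primary screen active and over 50% activation in each of two duplicate runs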). The settings on record: Fluo4 calcium fluorescence, at 1 µM; active compounds read high.
The subject of test [3] is TRPC4 (transient receptor potential cation channel C4 beta), mouse. Description: potentiation of DAMGO EC20 TRPC4 response – cell-based, second round, Fluo-4, HEK293 TRPC4beta/mu-opioid, 1 µM, confirmation (AID 2554;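 active = primary screen hit whose fluorescence ratio, in both repeats, exceeds the weak agonist control mean by 3 SD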). The settings on record: DAMGO EC20, Fluo-4 calcium flux, at 1 µM; active compounds read high. On the technique in general: Calcium assays in cells follow changes in intracellular calcium, usually with a dye or a luminescent sensor.

In test [4] the test system is TRPC4 beta (transient receptor potential cation channel C4), mouse. Description: potentiation of DAMGO EC20 TRPC4 response – cell-based, Fluo-4, HEK293 TRPC4beta/mu-opioid, confirmation (AID 2555;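 active = primary screen hit whose calcium fluorescence ratio, in both repeats, exceeds the weak agonist control mean by 3 SD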). The settings on record: DAMGO EC20, Fluo-4 calcium flux, at 10 µM; active compounds read high.
For test [5], the target named is Short transient receptor potential channel 4 (Mus musculus) (UniProt Q9QUQ5). Description: blockers of DAMGO-evoked TRPC4 calcium flux – cell-based, Fluo4, HEK293 TRPC4beta/mu-opioid, confirmation (AID 2636). The settings on record: at 10 µM; active compounds read high.
Short transient receptor potential channel 4 (Mus musculus), sequence (Q9QUQ5 whole entry, looked up): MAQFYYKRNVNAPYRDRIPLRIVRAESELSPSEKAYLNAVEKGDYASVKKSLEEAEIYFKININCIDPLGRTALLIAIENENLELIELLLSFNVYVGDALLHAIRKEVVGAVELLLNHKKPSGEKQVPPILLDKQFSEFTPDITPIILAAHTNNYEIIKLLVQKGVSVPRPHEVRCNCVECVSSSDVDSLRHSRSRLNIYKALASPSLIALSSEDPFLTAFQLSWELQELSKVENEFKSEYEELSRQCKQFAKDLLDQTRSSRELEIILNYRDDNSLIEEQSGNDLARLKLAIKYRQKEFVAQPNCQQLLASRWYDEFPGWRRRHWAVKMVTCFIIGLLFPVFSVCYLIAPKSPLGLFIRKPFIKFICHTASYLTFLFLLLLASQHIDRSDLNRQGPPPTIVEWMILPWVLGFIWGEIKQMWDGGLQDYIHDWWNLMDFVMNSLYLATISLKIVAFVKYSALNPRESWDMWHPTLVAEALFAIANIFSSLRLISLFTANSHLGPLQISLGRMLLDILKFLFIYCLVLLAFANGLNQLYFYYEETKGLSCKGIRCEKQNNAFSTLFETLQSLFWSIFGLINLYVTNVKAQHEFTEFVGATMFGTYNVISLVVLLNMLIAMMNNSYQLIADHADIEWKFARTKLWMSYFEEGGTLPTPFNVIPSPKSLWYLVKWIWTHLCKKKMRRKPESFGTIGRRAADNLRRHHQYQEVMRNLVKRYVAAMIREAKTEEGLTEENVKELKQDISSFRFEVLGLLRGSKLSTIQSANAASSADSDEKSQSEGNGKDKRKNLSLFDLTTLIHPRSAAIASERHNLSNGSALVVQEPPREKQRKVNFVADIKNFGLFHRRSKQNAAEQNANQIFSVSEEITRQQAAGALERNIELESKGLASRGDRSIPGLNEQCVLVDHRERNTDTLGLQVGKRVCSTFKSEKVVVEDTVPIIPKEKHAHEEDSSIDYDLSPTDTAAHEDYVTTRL
The target is the same in test [6]. Description: blockers of DAMGO-evoked TRPC4 calcium flux – cell-based, second round, Fluo4, HEK293 TRPC4beta/mu-opioid, 1 µM, confirmation (AID 2637;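 active = calcium signal ratio cut to more than 3 SD under the fully stimulated control mean yet still positive, in both repeats and the primary screen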). The settings on record: at 1 µM; active compounds read high.
For test [7] the target is unchanged. Description: potentiation of DAMGO-evoked TRPC4 calcium signal – cell-based, HEK293 TRPC4/mu-opioid, Fluo-4 calcium, EC20 DAMGO, dose response (AID 434941;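 active = earlier screen potentiator hit that boosts the TRPC4 ion channel at some dose, with a dose response; inactive = no potentiation, no dose response, or not a prior hit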;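 note: calcium entry triggered by an EC20 dose of DAMGO at the co-expressed mu-opioid receptor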). The settings on record: HEK293 TRPC4/mu-opioid cells, Fluo-4 calcium fluorescence; series mostly up to 20 µM.
Test [8] has the same target. Description: block of DAMGO-driven TRPC4 calcium entry – cell-based, HEK293 TRPC4/mu-opioid, Fluo-4 calcium, dose response (AID 434942;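 active = primary screen inhibitor hit that blocks the TRPC4 channel at some tested dose, yielding a dose curve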). The settings on record: HEK293 TRPC4/mu-opioid cells, DAMGO-evoked Fluo-4 calcium ratio; series mostly up to 20 µM.
For test [9], the target named is Short transient receptor potential channel 6 (Mus musculus) (UniProt Q61143). Description: TRPC6 blockade by TRPC4 inhibitor hits – cell-based, HEK293, membrane potential dye, duplicate, selectivity assay for TRPC4 inhibitor project, confirmation (AID 434948;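 active = active in primary screen and both duplicates, each dropping signal beyond three positive-control SD with fluorescence still positive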). The settings on record: HEK293 TRPC6, membrane potential dye fluorescence, at 10 µM, stimulated with maximal-effect acetylcholine; active compounds read high.
Short transient receptor potential channel 6 (Mus musculus), sequence (Q61143 whole entry, looked up): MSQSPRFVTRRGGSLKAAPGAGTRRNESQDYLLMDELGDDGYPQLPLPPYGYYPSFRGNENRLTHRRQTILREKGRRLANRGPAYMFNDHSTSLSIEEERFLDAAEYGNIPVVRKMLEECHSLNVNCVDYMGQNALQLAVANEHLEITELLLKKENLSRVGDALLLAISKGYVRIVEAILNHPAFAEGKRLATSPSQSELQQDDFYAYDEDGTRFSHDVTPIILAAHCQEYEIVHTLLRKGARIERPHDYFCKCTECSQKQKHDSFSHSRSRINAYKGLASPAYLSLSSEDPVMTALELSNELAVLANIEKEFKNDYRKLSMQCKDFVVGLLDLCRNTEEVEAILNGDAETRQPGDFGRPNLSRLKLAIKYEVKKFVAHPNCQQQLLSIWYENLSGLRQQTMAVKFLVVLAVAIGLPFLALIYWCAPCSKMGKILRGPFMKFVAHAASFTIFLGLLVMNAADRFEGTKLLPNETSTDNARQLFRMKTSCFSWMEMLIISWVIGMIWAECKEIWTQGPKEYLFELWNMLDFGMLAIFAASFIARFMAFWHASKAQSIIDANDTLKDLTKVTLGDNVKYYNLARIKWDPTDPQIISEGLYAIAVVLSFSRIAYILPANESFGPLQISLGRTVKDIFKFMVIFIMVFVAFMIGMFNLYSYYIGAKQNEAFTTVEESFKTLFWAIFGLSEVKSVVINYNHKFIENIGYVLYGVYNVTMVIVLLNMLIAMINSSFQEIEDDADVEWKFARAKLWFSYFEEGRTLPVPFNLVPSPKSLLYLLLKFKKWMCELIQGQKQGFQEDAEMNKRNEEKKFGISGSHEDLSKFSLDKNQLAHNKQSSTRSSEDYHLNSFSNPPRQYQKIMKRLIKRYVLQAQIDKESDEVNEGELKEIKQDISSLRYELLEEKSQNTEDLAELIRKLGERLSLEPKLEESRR

The target is the same in test [10]. Description: TRPC6 opening by TRPC4 activator hits – cell-based, HEK293, membrane potential dye, duplicate, selectivity assay for TRPC4 activator project, confirmation (AID 434950;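 active = membrane potential signal rise above negative control mean plus 3 SD in both duplicates, also active in the earlier TRPC4 screen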;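 for activation: 0% = buffer only wells and 100% = acetylcholine maximal-effect wells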). The settings on record: HEK293 TRPC6, membrane potential fluorescence, at 10 µM; activation: active compounds read high; outcome: activation.
For test [11] the target is unchanged. Description: positive modulators of mouse TRPC6 channel – HEK293 cells, membrane potential dye, duplicate, selectivity assay for TRPC4 potentiator project, confirmation (AID 434952;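 active = compound raising the membrane signal above positive-control mean plus 3 SD in both repeats, and a primary screen hit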). The settings on record: HEK293 TRPC6, membrane potential dye fluorescence, at 10 µM, maximal acetylcholine added after compound; active compounds read high.
The target of test [12] is Short transient receptor potential channel 4 (Mus musculus) (UniProt Q9QUQ5). Description: calcium flux activators in TRPC4/5HT1a cells, counter-screen for TRPC4 activator project, cell-based, second counter screen, HEK293 TRPC4/5HT1a, Fluo-4 (AID 434977;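 active = calcium signal rise above buffer-control mean plus 5 SD in both duplicates, and also a hit in the primary screen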;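 for activation: plate controls were assay buffer for no effect and maximal serotonin response for full effect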). The settings on record: Fluo-4 calcium flux, at 10 µM; active compounds read high.
Test [13] can be described thus: serotonin-gated TRPC4 signal block – cell-based, second counter screen, HEK293 TRPC4/5HT1a, Fluo-4, counter-screen for TRPC4 inhibitor project, confirmation (AID 434978;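 active = primary screen active whose calcium signal fell more than 3 SD beyond the full-serotonin control mean in both duplicate plates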;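 for outcome: serotonin given first at submaximal then at maximal dose after compound preincubation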). The settings on record: Fluo-4 calcium flux, at 10 µM, serotonin added to trigger calcium flux; active compounds read high.
The subject of test [14] is TRPC4 (mouse), co-expressed with 5HT1a in HEK293. Description: enhancement of serotonin-evoked TRPC4 response – cell-based, second counter screen, HEK293 TRPC4/5HT1a, Fluo-4, counter-screen for TRPC4 potentiator project, confirmation (AID 434979;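 active = signal rise over 3 SD above mean of control wells given weak agonist, in both repeats and first screen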). The settings on record: Fluo-4 calcium flux, at 10 µM, serotonin added at its EC20 dose; active compounds read high. Background: The purpose of a counterscreen is to sort out artefacts and off-target activity.

A short description of test [15]: nonspecific calcium rise without TRPC4 – cell-based, HEK293 mu-opioid receptor line, counter-screen for TRPC4 activator project, confirmation (AID 449723;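 active = hit in primary screen, with calcium signal over 5 SD above buffer well mean in both duplicates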;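 note: counter screen cells carry the mu-opioid receptor alone and lack TRPC4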). The settings on record: HEK293 mu-opioid cells, Fluo-4 calcium fluorescence, at 10 µM; active compounds read high.
Test [16] in a line: nonspecific potentiation of DAMGO calcium response – cell-based, HEK293 mu-opioid receptor line, counter-screen for TRPC4 allosteric potentiator project, confirmation (AID 449724;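 active = calcium signal rise more than 3 SD above the low-dose agonist control mean, in both duplicate plates and the primary screen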;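 note: HEK293 cells carrying mu-opioid receptor only with no TRPC4 channel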). The settings on record: HEK293 mu-opioid receptor cells, Fluo-4 calcium flux, at 10 µM, compound added before EC20 DAMGO stimulus; active compounds read high.
Test [17] in a line: nonspecific flux increase, KCNQ1-free cells – parental CHO cells, counter-screen for KCNQ1 potentiator project (AID 493006;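 active = duplicate-averaged activation above buffer control mean plus 5 SD of those controls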;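 note: fluorescence ratio of max minus min over baseline after K+ and Tl+ depolarization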). The settings on record: parental CHO-K1 cells, FluxOR thallium flux, at 10 µM; active compounds read high.
In test [18] the target is Potassium voltage-gated channel subfamily KQT member 1 (Homo sapiens) (UniProt P51787). Description: enhancement of KCNQ1 channel thallium flux – FluxOR thallium flux, CHO cells, duplicates, confirmation (AID 493007;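 active = potentiation averaged over duplicate wells exceeding buffer-only control mean by more than 3 SD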;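 note: 0% = buffer-only wells and 100% = R-L3 activator control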). The settings on record: KCNQ1 cell line, FluxOR thallium flux fluorescence, at 10 µM; active compounds read high, % of reference activator effect, buffer zero.
Potassium voltage-gated channel subfamily KQT member 1 (Homo sapiens), sequence (P51787 whole entry, looked up): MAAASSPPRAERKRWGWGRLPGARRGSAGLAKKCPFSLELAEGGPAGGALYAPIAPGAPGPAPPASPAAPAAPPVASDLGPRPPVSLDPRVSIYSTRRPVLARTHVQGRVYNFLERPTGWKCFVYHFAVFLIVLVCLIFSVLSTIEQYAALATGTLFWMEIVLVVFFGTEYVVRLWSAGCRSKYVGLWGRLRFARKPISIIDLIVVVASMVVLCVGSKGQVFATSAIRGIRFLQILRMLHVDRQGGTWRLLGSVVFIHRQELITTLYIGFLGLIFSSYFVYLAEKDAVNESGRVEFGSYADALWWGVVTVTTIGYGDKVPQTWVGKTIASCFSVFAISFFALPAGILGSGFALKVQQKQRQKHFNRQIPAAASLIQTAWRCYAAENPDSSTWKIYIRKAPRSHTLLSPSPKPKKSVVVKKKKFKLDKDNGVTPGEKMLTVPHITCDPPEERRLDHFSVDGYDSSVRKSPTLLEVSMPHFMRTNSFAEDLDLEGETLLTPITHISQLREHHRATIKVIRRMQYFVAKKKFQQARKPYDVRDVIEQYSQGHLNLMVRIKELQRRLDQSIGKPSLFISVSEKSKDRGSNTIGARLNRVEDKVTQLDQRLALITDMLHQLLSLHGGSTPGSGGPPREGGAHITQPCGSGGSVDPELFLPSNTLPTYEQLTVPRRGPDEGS
Test [19] concerns the target Potassium voltage-gated channel subfamily KQT member 2 (Rattus norvegicus) (UniProt O88943). Description: KCNQ2 thallium flux enhancement – KCNQ2-CHO-K1 cells, selectivity assay for KCNQ1 potentiator project (AID 493009;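 active = mean duplicate potentiation above the buffer control mean plus 5 SD of buffer wells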;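 note: assay conditions were tuned for KCNQ1 rather than KCNQ2 modulators; signal is max minus min fluorescence divided by baseline after thallium stimulus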). The settings on record: FluxOR thallium flux fluorescence, at 10 µM; active compounds read high, scaled: buffer 0, activator control 100.
For test [20], the target named is Potassium voltage-gated channel subfamily KQT member 1 (Homo sapiens) (UniProt P51787). Description: KCNQ1 activators by electrophysiology – IonWorks patch clamp, KCNQ1-CHO cells, orthogonal assay for KCNQ1 potentiator project, confirmation (AID 493184;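 active = current rise at least 3 SD above the untreated control mean in each of two repeat wells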). The settings on record: automated patch clamp current, at 10 µM; active compounds read high. (In patch-clamp work, channel activity is measured electrically.)

Structures are written as SMILES. For some of these results: Potency and affinity values are given separately. The source made the active and inactive calls.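 Rule for the calls, unless noted: active = calcium signal cut by more than 3 SD below the full-agonist control yet still positive, in both repeats and the earlier primary screen; inactive = the rest.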

What is called inhibition is the drop in the measured response relative to a control, in per cent.

Potassium voltage-gated channel subfamily KQT member 2 (Rattus norvegicus), sequence (O88943 whole entry, looked up): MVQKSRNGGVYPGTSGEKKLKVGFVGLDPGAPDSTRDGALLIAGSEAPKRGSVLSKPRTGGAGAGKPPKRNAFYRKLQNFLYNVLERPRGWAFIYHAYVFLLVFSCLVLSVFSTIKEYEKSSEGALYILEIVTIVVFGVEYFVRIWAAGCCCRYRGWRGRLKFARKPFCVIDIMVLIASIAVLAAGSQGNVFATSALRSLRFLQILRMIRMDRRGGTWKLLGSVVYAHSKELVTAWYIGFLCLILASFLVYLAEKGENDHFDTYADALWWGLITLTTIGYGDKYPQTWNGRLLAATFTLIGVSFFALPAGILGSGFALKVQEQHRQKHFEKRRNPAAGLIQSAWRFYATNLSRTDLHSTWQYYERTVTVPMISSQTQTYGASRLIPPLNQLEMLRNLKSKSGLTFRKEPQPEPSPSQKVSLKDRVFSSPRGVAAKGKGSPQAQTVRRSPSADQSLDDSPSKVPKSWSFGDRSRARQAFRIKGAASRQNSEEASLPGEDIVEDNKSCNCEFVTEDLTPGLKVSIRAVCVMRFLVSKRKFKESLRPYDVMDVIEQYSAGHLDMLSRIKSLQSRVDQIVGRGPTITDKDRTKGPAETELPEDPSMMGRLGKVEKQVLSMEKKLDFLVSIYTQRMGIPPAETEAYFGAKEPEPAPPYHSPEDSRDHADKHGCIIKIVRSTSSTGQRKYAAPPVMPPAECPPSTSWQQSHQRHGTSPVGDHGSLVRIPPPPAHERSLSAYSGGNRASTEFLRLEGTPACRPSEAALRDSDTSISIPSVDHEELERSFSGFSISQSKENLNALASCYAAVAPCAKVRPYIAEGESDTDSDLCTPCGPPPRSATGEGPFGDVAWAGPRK

For the compound `CCCOc1ccc(C(=O)NNC(=S)NC(=O)c2cccs2)cc1`, the activation in [1] was 104% (active); in test [12], 71.2% (active); in test [15] it was 22.6% (active); in test [17], 139% (active). Further, the result in test [2], in test [3], in test [4], in [5], in test [6] and in test [7] was inactive. Further, the outcome in test [8], in test [9], in [10], in [11], in test [13] and in test [14] was inactive. The outcome in test [16] and in test [20] was inactive. Also, the potentiation in test [18] was 135% (active); in test [19], 275% (active).
For `CCN1CCN(c2c(Cl)cccc2NC(=O)c2ccc3nsnc3c2)CC1`, the activation in test [1] is 57% (active). For the same compound, the outcome in test [2], in test [5], in [6], in test [7], in test [8] and in test [9] was inactive. In addition, the result in test [10], in test [11], in [12], in test [13], in test [14] and in test [15] was inactive. In addition, the result in test [16] was inactive. In addition, the potentiation in test [3] was 22% (active); in test [4], 14% (active).
`CCCc1ccc(OCC(=O)NNC(=S)NC(=O)c2ccco2)cc1`: the outcome in test [1], in [2], in [3], in test [4], in test [5] and in [6] was inactive. The outcome in [7], in test [8], in test [9], in test [10], in test [11] and in [13] was inactive. For the same compound, the result in test [14], in test [15], in [16] and in [20] was inactive. Besides, the values for the activation in test [12] and in test [17] were 46.5% (active) and 164% (active), respectively. The results for the potentiation in test [18] and in [19] were 79.5% (active) and 216% (active), respectively.
Regarding `O=C1CC(O)(C(F)(F)F)Oc2c1ccc1ccccc21` (stereo unspecified), the activation was 216% (active) in test [1], 119% (active) in test [12], 102% (active) in [15] and 222% (active) in test [17]. In addition, the result in test [2], in test [3], in test [4], in [5], in test [6] and in [7] was inactive. The outcome in test [8], in test [9], in test [10], in test [11], in test [13] and in test [14] was inactive. Further, the outcome in test [16] and in test [20] was inactive. The figures for the potentiation in test [18] and in test [19] were 71.5% (active) and 270% (active), respectively.
Take `Cc1onc(-c2ccccc2)c1C(=O)NNC(=S)NC(=O)/C=C/c1ccccc1`: the outcome in test [1], in test [2], in test [3], in test [4], in test [6] and in [7] was inactive. Besides, the outcome in test [9], in test [11], in test [14] and in test [16] was inactive. Besides, the inhibition in [5] was 77% (active); in test [13], 19.2% (active). The values for the activation in [10], in [12] and in test [15] were 32.5% (active), 39.7% (active) and 14.8% (active), respectively.

For the origin of these results see PubChem BioAssay.
